This is an account of results in PubChem BioAssay (NCI).

Among the test systems are SK-MEL-2 melanoma; EKVX NSCLC; SN12C renal; UO-31 renal; TK-10 renal; ACHN renal; A498 renal; CCRF-CEM leukemia; MOLT-4 leukemia; SR leukemia; OVCAR-8 ovarian; OVCAR-5 ovarian; OVCAR-4 ovarian; SK-OV-3 ovarian; IGROV1 ovarian; OVCAR-3 ovarian; HS 578T breast; NCI/ADR-RES ovarian; RPMI-8226 leukemia.
Holding throughout (assay): NCI-60 one-dose screen, 48 h (100 = growth as untreated, 0 = no growth, -100 = all killed)
Common to all, as to conditions: 10 µM unless noted

Structures are written as SMILES. Compounds without any hit were thinned out: in the full panel of roughly 83,000, 20% have a hit.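 Activity criterion: percent growth below 10, measured after cells in 96-well plates were exposed to a single compound concentration for 48 hours.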 Unmarked numbers belong to inactive results. Activity calls are given as the source filed them.

With `CCOC(=O)N1CCc2c(sc3c2C(=O)N[C@H](c2ccc(OC)cc2)N3)C1`, the growth in the assay with SK-MEL-2 melanoma is 96.5%; in the assay on EKVX NSCLC it was 101%; in the assay on SN12C renal, 85.4%; in the assay on UO-31 renal it was 87.6%; in the assay on TK-10 renal it was 109%; with ACHN renal, 103%. Besides, the growth with A498 renal was 96.4%; in the assay with CCRF-CEM leukemia, 95.9%; with MOLT-4 leukemia, 99.7%; in the assay on SR leukemia, 87.7%; with OVCAR-8 ovarian, 89.2%; in the assay on OVCAR-5 ovarian it was 108%. Further, the growth was 102% in the assay on OVCAR-4 ovarian; 65.4% with SK-OV-3 ovarian; 107% with IGROV1 ovarian; 102% with OVCAR-3 ovarian; 98.7% in the assay on HS 578T breast; 102% in the assay on NCI/ADR-RES ovarian.
As to `CN1CCC(=C2c3ccccc3C=Cc3ccccc32)CC1`, the growth in the assay on SK-MEL-2 melanoma was 105%; in the assay with EKVX NSCLC it was 91.9%; with SN12C renal, 79.1%; with UO-31 renal, 67%; in the assay with TK-10 renal, 112%; with ACHN renal it was 84.4%. For the same compound, the growth was 99.2% in the assay with A498 renal; 53.1% with CCRF-CEM leukemia; 72.6% in the assay on MOLT-4 leukemia; 72.7% in the assay on RPMI-8226 leukemia; 85.4% in the assay on OVCAR-8 ovarian; 108% with OVCAR-5 ovarian. In addition, the growth with OVCAR-4 ovarian is 72.9%; with SK-OV-3 ovarian, 97.6%; in the assay on IGROV1 ovarian, 72.7%; in the assay on OVCAR-3 ovarian it was 104%; in the assay on NCI/ADR-RES ovarian, 75.6%.
Turning to `COc1ccc(-c2nnc(SCC(=O)NC3=NN=C(c4ccccc4)CS3)o2)cc1`, the growth in the assay with SK-MEL-2 melanoma is 103%; in the assay on EKVX NSCLC, 101%; in the assay with SN12C renal it was 99.8%; with UO-31 renal it was 88.1%; with TK-10 renal, 106%; with ACHN renal, 99.6%. Moreover, the growth in the assay on A498 renal was 86.4%; with CCRF-CEM leukemia it was 90.8%; in the assay on MOLT-4 leukemia, 83.9%; in the assay on SR leukemia, 86.6%; with OVCAR-8 ovarian, 83%; in the assay on OVCAR-5 ovarian it was 102%. Also, the growth in the assay on OVCAR-4 ovarian was 100%; in the assay with SK-OV-3 ovarian, 93.5%; with IGROV1 ovarian, 108%; with OVCAR-3 ovarian it was 107%; with HS 578T breast it was 97.3%; with NCI/ADR-RES ovarian, 104%.
In the case of `CC(=O)Nc1ccc(-c2cc3c(NCc4ccc(F)cc4)ncnc3s2)cc1`, the growth was 95.4% with SK-MEL-2 melanoma; 67.5% in the assay with EKVX NSCLC; 72.6% in the assay on SN12C renal; 62.2% in the assay with UO-31 renal; 70.5% in the assay on TK-10 renal; 65.5% in the assay with ACHN renal. Besides, the growth was 61.9% in the assay with A498 renal; 96.3% in the assay on CCRF-CEM leukemia; 95.3% in the assay on MOLT-4 leukemia; 77.2% in the assay on SR leukemia; 26.9% in the assay on OVCAR-8 ovarian; 78.1% in the assay with OVCAR-5 ovarian. Further, the growth with OVCAR-4 ovarian was 44.5%; in the assay with SK-OV-3 ovarian it was 69.5%; in the assay with IGROV1 ovarian, 61.1%; in the assay on OVCAR-3 ovarian, 81.6%; in the assay with HS 578T breast, 70.3%; in the assay on NCI/ADR-RES ovarian, 69.4%.
Regarding `CCOC(=O)C1=C(C)NC(SCc2nnc(-c3ccc(Cl)cc3)o2)=NC1c1ccc(Cl)cc1Cl` (stereo unspecified), the growth was 60.3% in the assay on SK-MEL-2 melanoma; 77.2% in the assay on EKVX NSCLC; 65.4% in the assay with SN12C renal; 37.2% in the assay with UO-31 renal; 79.4% with TK-10 renal; 57.7% in the assay on ACHN renal. Further, the growth in the assay on CCRF-CEM leukemia is 27.4%; in the assay on MOLT-4 leukemia it was 11.3%; in the assay on SR leukemia, 37.9%; in the assay on OVCAR-8 ovarian it was 54.2%; in the assay on OVCAR-5 ovarian, 89%; in the assay with OVCAR-4 ovarian it was 52.7%. In addition, the growth was 90.3% in the assay with SK-OV-3 ovarian; 43.9% in the assay on IGROV1 ovarian; 62.8% with OVCAR-3 ovarian; 67.1% in the assay on HS 578T breast; 54.6% in the assay on NCI/ADR-RES ovarian.
`COc1ccc(/C=C2\COc3ccc(O)c(O)c3C2=O)c(OC)c1`: the growth was 90.7% in the assay on SK-MEL-2 melanoma; 85.3% in the assay on EKVX NSCLC; 33% in the assay with SN12C renal; 34.5% in the assay on UO-31 renal; 22.5% with TK-10 renal; 56.2% in the assay on ACHN renal. The growth is 114% with A498 renal; 4.18% (active) in the assay on CCRF-CEM leukemia; 7.29% (active) with MOLT-4 leukemia; 18.9% in the assay on SR leukemia; 41.5% in the assay on OVCAR-8 ovarian; 74.1% in the assay on OVCAR-5 ovarian. Besides, the growth in the assay with OVCAR-4 ovarian is 47.3%; in the assay on SK-OV-3 ovarian, 72.7%; with IGROV1 ovarian it was 31.3%; in the assay with OVCAR-3 ovarian, 29.4%; in the assay with HS 578T breast it was 65.5%; in the assay with NCI/ADR-RES ovarian, 57.8%.
`C=C1C(=O)O[C@H]2[C@H]1CC/C(COC(=O)/C=C\C(=O)NCc1ccc(Cn3c(=O)sn(CCCC)c3=O)cc1)=C\CC[C@@]1(C)O[C@@H]21`: the growth in the assay on SK-MEL-2 melanoma was -54.2% (active); in the assay with EKVX NSCLC, -48% (active); in the assay on SN12C renal, -93% (active); with UO-31 renal, -100% (active); with TK-10 renal it was -76.9% (active); in the assay on ACHN renal, -100% (active). In addition, the growth in the assay on A498 renal was 11.2%; in the assay with CCRF-CEM leukemia, -26.1% (active); with MOLT-4 leukemia, -17.4% (active); in the assay on SR leukemia, -24.7% (active); in the assay on OVCAR-8 ovarian, 2.61% (active); in the assay on OVCAR-5 ovarian, -78.9% (active). Further, the growth in the assay on OVCAR-4 ovarian is -81.8% (active); in the assay with SK-OV-3 ovarian, 55.7%; in the assay with IGROV1 ovarian, -100% (active); in the assay on OVCAR-3 ovarian, -80.5% (active); with HS 578T breast it was -20.4% (active); with NCI/ADR-RES ovarian, -9.25% (active).
In the case of `CCCCN1CCN(c2ccc3nc(-c4ccc5nc(-c6cc(OC)c(OC)c(OC)c6)[nH]c5c4)[nH]c3c2)CC1`, the growth with SK-MEL-2 melanoma is 83.8%; with EKVX NSCLC it was 106%; in the assay with SN12C renal, 80.2%; in the assay on UO-31 renal, 79.8%; with TK-10 renal it was 131%; in the assay with ACHN renal, 86.8%. The growth was 25.1% with CCRF-CEM leukemia; 47% with MOLT-4 leukemia; 55.9% with RPMI-8226 leukemia; 56.2% in the assay on OVCAR-8 ovarian; 117% in the assay on OVCAR-5 ovarian; 84.4% in the assay with OVCAR-4 ovarian. In addition, the growth with IGROV1 ovarian is 94.2%; in the assay with OVCAR-3 ovarian it was 67%; with HS 578T breast, 45%; in the assay on NCI/ADR-RES ovarian, 102%.
Consider `CCn1c(Sc2nnc(NC(=O)CCN3CCCC3)s2)nc2c1c(=O)n(C)c(=O)n2C`, for which the growth with SK-MEL-2 melanoma is 108%; in the assay on EKVX NSCLC it was 99.3%; in the assay with SN12C renal it was 96.8%; in the assay with UO-31 renal, 88.7%; in the assay with TK-10 renal, 104%; in the assay with ACHN renal it was 100%. Further, the growth is 103% with CCRF-CEM leukemia; 108% in the assay on MOLT-4 leukemia; 111% in the assay with SR leukemia; 103% in the assay with OVCAR-8 ovarian; 98.3% with OVCAR-5 ovarian; 105% in the assay on OVCAR-4 ovarian. Further, the growth in the assay on IGROV1 ovarian was 115%; in the assay with OVCAR-3 ovarian, 109%; in the assay on HS 578T breast, 100%; in the assay on NCI/ADR-RES ovarian it was 109%.
